Measured values: PubChem BioAssay (Tox21)
“And” between values parts separate entries of the source, which are not always exact repeats. Identical values can stand only once. Results filed as inconclusive are left out. Some compounds were tested as several samples or in several runs, with calls that do not always agree. The source made the active and inactive calls. Unless noted, calls come from the whole dose curve; as a rule, active = well fitted curve in the direction sought with a large enough effect in the repeat runs; inconclusive = weak or mixed curves; inactive = no such curve, though single readings can be large; an effect the other way counts as inactive or inconclusive.

What was measured:
[1] = qHTS assay to identify small molecule antagonists of the estrogen related receptor (ERR) signaling pathway from Tox21 library - cell viability counter screen (AID 1224834); note: nearly all actives have a fitted effect of over 30% in size; note: potency is the fitted concentration of half-maximal effect
In short: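 Seeded ERR cells were rested 6 h at 37 C/5% CO2 before compounds, positive and negative controls or DMSO were added. Incubation continued for 17.5 h, and viability was then quantified by CellTiter-Fluor fluorescence.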

[2] = biological target: Luciferin 4-monooxygenase (Photinus pyralis) (UniProt P08659); assay: qHTS assay to identify small molecule inhibitors of firefly luciferase (AID 1224835); note: nearly all actives have a fitted effect of over 25% in size; note: potency is the fitted concentration of half-maximal effect
In short: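 Biochemical qHTS: compounds run as interplate titrations against purified firefly enzyme, with D-luciferin and ATP each at its KM concentration. Light output recorded by CCD imaging.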

[3] = qHTS assay to identify small molecule agonists of the constitutive androstane receptor (CAR) signaling pathway - cell viability counter screen (AID 1224836); note: nearly all actives have a fitted effect of over 45% in size; note: potency is the fitted concentration of half-maximal effect
In short: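 Using CellTiter-Fluor, viability of HepG2 cells harbouring hCAR and CYP2B6-2.2kb was measured following 23 h incubation with a 15-concentration compound series plus PK11195 (0.75 uM final).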

[4] = qHTS RealTime-Glo MT Cell Viability Assay in HepG2 cells - 24 hour (AID 1224867); note: nearly all actives have a fitted effect of over 50% in size; note: potency is the fitted concentration of half-maximal effect
In short: (§1)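 Viability was tracked continuously by NanoLuc luminescence from prosubstrate reduced by living HepG2 cells, at successive time points over 40 h of compound exposure. Cells with reagent were preincubated 5 h at 37 °C before compound addition.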

[5] = A CellTox Green Cytotoxicity Assay to monitor cytotoxicity in HepG2 cells - 24 hour (AID 1224878); note: nearly all actives have a fitted effect of over 45% in size; note: potency is the fitted concentration of half-maximal effect
In short: (§2)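 Measurements at 0, 8, 16, 24, 32 and 40 h of treatment captured CellTox Green fluorescence in HepG2 cells that had been co-plated with reagent and preincubated 5 h at 37 C/5% CO2.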

[6] = A CellTox Green Cytotoxicity Assay to monitor cytotoxicity in HepG2 cells - 40 hour (AID 1224879); note: nearly all actives have a fitted effect of over 40% in size; note: potency is the fitted concentration of half-maximal effect
In short: as §2

[7] = A CellTox Green Cytotoxicity Assay to monitor cytotoxicity in HepG2 cells - 32 hour (AID 1224883); note: nearly all actives have a fitted effect of over 50% in size; note: potency is the fitted concentration of half-maximal effect
In short: as §2

[8] = qHTS RealTime-Glo MT Cell Viability Assay in HepG2 cells - 16 hour (AID 1224885); note: nearly all actives have a fitted effect of over 50% in size; note: potency is the fitted concentration of half-maximal effect
In short: as §1

[9] = qHTS assay to identify small molecule antagonists of the sonic hedgehog signaling (Shh) pathway - cell viability counter screen (AID 1259367); note: nearly all actives have a fitted effect of over 55% in size; note: potency is the fitted concentration of half-maximal effect
In short: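 Tox21 library chemicals were tested on a Gli1-Luc NIH/3T3 clone (2,000 cells/well) stimulated by conditioned medium; viability was quantified as fluorescence from CellTiter-Fluor reagent added at 23 hr.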

[10] = qHTS assay to identify small molecule agonists of the TGF-beta/Smad signaling pathway - cell viability counter screen (AID 1346829); note: top concentration of the series differs between compounds; nearly all actives have a fitted effect of over 45% in size
In short: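 Cytotoxicity counter screen: CellTiter-Glo luminescence (30 min, room temperature) measured in the SBE-bla HEK 293T reporter wells after 5 hr compound treatment at 37 C and the 2 hr substrate step.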

[11] = biological target: Cytochrome P450 2C9 (Homo sapiens) (UniProt P11712); assay: Cytochrome P450 Family 2 Subfamily C Member 9 (CYP2C9) small molecule antagonists: luciferase reporter qHTS assay (AID 1671198); note: nearly all actives have a fitted effect of over 50% in size; note: potency is the fitted concentration of half-maximal effect
In short: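 P450-Glo proluciferin substrate with CYP2C9 enzyme; 10 min RT preincubation, then NADPH regeneration 1 h at 37C; luciferin detection reagent 20 min RT, luminescence in relative luminescence units.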

[12] = biological target: Retinoic acid receptor RXR-alpha (Homo sapiens) (UniProt P19793); assay: qHTS assay to identify small molecule agonists of the RXR signaling pathway (AID 1159527; calls by dose curve; note: nearly all actives have a fitted effect of over 35% in size; note: potency is the fitted concentration of half-maximal effect)
In short: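 16 hr incubation of compound-treated RXR-alpha-UAS-bla HEK 293T cells (2% charcoal-stripped FBS, 37 C) preceded a 2 hr room-temperature LiveBLAzer FRET substrate step and blue/green fluorescence measurement.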

[13] = qHTS RealTime-Glo MT Cell Viability Assay in HEK293 cells - 32 hour (AID 1224868); note: nearly all actives have a fitted effect of over 50% in size; note: potency is the fitted concentration of half-maximal effect
In short: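 Viability tracked continuously by luminescence as live cells reduce a prosubstrate for NanoLuc; HEK293 cells preincubated 5 h, compound-treated at 37 C, and read at 0, 8, 16, 24, 32 and 40 h.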

[14] = qHTS RealTime-Glo MT Cell Viability Assay in HEK293 cells - 0 hour (AID 1224880); note: top concentration of the series differs between compounds; nearly all actives have a fitted effect of over 45% in size
In short: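 HEK293 + NanoLuc + prosubstrate, 600 cells/well; 5 h, 37 C/5% CO2; compound 23 nL in DMSO by pintool; 37 C; luminescence read at 0, 8, 16, 24, 32 and 40 h time points.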

[15] = A CellTox Green Cytotoxicity Assay to monitor cytotoxicity in HEK293 cells - 8 hour (AID 1224884); note: nearly all actives have a fitted effect of over 35% in size; note: potency is the fitted concentration of half-maximal effect
In short: (§3)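 Tox21 screen in HEK293: membrane-impermeant cyanine dye fluoresces on binding dead-cell DNA; compound pinned 5 h post-seeding, plates held at 37 C, signal read repeatedly through 40 h.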

[16] = A CellTox Green Cytotoxicity Assay to monitor cytotoxicity in HEK293 cells - 16 hour (AID 1224888); note: nearly all actives have a fitted effect of over 35% in size; note: potency is the fitted concentration of half-maximal effect
In short: as §3

[17] = qHTS RealTime-Glo MT Cell Viability Assay in HepG2 cells - 0 hour (AID 1224889); note: nearly all actives have a fitted effect of over 50% in size
In short: as §1

[18] = biological target: Estrogen receptor (Homo sapiens) (UniProt P03372); assay: qHTS assay to identify small molecule agonists of the estrogen receptor alpha (ER-alpha) signaling pathway in the presence of an antagonist (AID 1259383; calls by dose curve; note: top concentration of the series differs between compounds; nearly all actives have a fitted effect of over 15% in size)
In short: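 Quantitative HTS confirmation: compounds titrated at 15 concentrations onto estrogen-deprived VM7Luc4E2 cells carrying a four-ERE luciferase construct, with ICI-182,780 present at 10.0nM final. Signal is luminescence after 22hr exposure.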

[19] = biological target: Nuclear receptor subfamily 1 group I member 2 (Homo sapiens) (UniProt O75469); assay: Human pregnane X receptor (PXR) small molecule agonists, qHTS assay (AID 1346982); note: nearly all actives have a fitted effect of over 35% in size; note: potency is the fitted concentration of half-maximal effect
In short: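 Stable HepG2 line reporting PXR-mediated CYP3A4 expression via luciferase. Treatment: 24 hr with compounds in DMSO at 37 C. Detection: ONE-Glo luminescence.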

[20] = biological target: Cytochrome P450 2C19 (Homo sapiens) (UniProt P33261); assay: Cytochrome P450 Family 2 Subfamily C Member 19 (CYP2C19) small molecule antagonists: luciferase reporter qHTS assay (AID 1671197); note: potency is the fitted concentration of half-maximal effect; nearly all actives have a fitted effect of over 65% in size
In short: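 Luminescent readout of CYP2C19 activity: luciferin product detected 20 min after adding detection reagent. Before that, compound and enzyme-substrate mix preincubated 10 min at room temperature; NADPH-regenerating system started a 1 h, 37C reaction. Ketoconazole as positive control.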

Measured: Potency

Estrogen receptor (Homo sapiens), sequence (P03372 whole entry, looked up): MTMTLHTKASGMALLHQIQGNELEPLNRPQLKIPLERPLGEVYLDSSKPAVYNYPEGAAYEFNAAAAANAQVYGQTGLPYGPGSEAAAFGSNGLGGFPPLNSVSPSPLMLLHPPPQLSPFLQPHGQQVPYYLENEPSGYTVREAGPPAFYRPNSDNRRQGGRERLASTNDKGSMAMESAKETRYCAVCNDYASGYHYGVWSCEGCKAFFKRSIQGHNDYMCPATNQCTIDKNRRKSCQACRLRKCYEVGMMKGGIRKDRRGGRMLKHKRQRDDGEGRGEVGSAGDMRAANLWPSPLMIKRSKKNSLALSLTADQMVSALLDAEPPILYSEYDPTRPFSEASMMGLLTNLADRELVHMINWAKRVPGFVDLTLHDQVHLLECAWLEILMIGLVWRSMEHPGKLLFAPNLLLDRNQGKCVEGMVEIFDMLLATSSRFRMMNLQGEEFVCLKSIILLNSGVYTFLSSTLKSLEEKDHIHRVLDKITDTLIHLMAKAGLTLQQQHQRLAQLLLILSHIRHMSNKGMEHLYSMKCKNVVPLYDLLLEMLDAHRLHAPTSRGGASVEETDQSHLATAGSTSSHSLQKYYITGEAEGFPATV
Nuclear receptor subfamily 1 group I member 2 (Homo sapiens), sequence (O75469 whole entry, looked up): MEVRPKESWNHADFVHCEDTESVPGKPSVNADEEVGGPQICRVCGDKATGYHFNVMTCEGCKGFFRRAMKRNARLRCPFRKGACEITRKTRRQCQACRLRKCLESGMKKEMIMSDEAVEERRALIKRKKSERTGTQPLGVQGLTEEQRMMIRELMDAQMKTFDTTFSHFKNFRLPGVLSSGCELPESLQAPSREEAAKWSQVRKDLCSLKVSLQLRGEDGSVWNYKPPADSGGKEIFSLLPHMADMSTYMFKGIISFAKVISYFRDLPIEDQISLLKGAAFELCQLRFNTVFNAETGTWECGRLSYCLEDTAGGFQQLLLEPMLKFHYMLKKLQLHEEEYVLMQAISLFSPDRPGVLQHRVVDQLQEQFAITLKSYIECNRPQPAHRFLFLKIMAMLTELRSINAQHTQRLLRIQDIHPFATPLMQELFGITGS
Luciferin 4-monooxygenase (Photinus pyralis), sequence (P08659 whole entry, looked up): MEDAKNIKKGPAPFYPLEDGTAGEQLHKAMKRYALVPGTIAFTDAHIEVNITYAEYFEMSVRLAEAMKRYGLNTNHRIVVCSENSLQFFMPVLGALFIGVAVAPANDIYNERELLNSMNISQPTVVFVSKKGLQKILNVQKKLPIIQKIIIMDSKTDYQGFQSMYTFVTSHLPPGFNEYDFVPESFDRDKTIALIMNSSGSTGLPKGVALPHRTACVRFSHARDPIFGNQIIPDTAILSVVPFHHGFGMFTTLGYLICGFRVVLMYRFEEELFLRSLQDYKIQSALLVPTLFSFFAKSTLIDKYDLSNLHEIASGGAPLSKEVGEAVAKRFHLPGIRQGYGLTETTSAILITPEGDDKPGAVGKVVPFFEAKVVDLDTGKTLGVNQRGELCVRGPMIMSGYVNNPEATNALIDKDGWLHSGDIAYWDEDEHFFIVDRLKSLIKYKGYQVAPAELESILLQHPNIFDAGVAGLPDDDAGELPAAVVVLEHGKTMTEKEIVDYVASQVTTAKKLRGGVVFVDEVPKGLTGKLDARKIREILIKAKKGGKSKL
Retinoic acid receptor RXR-alpha (Homo sapiens), sequence (P19793 whole entry, looked up): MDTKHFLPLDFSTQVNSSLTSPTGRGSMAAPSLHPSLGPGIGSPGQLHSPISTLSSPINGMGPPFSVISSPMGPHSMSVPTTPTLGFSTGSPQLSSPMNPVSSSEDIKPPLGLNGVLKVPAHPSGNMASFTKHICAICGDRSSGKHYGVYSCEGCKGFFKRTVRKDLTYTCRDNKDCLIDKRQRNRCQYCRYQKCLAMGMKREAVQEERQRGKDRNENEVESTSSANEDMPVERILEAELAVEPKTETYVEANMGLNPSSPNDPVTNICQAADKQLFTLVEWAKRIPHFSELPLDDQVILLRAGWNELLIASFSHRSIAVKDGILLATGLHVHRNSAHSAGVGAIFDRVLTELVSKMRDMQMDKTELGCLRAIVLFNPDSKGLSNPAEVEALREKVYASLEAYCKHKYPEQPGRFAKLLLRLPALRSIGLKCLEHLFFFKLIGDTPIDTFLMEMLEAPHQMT
Cytochrome P450 2C19 (Homo sapiens), sequence (P33261 whole entry, looked up): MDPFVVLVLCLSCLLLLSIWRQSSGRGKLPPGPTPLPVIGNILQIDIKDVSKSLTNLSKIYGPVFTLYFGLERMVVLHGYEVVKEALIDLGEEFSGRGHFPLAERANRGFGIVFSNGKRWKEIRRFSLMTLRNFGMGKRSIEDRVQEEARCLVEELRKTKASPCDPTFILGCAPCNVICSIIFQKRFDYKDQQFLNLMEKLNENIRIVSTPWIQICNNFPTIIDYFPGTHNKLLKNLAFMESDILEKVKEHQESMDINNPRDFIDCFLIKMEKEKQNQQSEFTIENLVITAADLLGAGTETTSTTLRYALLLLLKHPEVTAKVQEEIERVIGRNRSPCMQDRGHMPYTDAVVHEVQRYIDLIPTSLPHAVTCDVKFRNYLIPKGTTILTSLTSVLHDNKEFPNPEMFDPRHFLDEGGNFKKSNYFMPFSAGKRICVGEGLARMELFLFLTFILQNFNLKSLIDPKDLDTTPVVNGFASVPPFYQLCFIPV
Cytochrome P450 2C9 (Homo sapiens), sequence (P11712 whole entry, looked up): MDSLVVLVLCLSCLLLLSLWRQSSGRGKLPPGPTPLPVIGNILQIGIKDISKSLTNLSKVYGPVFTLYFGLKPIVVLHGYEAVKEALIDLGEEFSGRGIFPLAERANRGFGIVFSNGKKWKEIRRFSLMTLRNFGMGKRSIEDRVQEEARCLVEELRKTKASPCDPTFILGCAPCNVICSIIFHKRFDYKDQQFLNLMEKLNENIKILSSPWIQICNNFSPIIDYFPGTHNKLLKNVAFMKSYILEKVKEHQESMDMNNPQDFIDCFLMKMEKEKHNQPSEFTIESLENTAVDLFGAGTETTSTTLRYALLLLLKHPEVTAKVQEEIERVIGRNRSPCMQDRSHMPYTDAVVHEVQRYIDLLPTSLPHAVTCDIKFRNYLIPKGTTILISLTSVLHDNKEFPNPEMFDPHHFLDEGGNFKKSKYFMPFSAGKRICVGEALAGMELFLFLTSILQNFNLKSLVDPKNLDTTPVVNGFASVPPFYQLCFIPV

c1ccc2c(c1)Sc1ccccc1N2CC1CN2CCC1CC2 (centres undefined)
active: [1] 29.8 µM | [3] 29.8 µM | [4] 21.3 µM | [5] 23.9 µM | [6] 19 µM | [7] 21.3 µM | [8] 23.9 µM | [9] 11.9 µM
inactive: [2] | [10] | [11]

CCc1cccc(CC)c1N
inactive: [12]

N#Cc1cc([N+](=O)[O-])ccc1N
not listed: [1] | [3] | [9] | [12] | [20]
inactive: all other assays above

O=C1OC(=O)c2c(Cl)c(Cl)c(Cl)c(Cl)c21
inactive: [12]

ClC1=C(Cl)C(Cl)(Cl)C(Cl)=C1Cl
inactive: [12]

CCC(C)=O
inactive: [12]

COCCOC(=O)c1ccccc1C(=O)OCCOC
inactive: [12]

CC(c1ccccc1)(c1ccc(O)cc1)c1ccc(O)cc1
active: [1] 61.1 µM | [13] 43.6 µM | [5] 43.6 µM | [6] 38.9 µM | [7] 43.6 µM | [19] 17.2 µM | [20] 8.94 µM | [11] 8.94 µM
inactive: [2] | [3] | [4] | [15] | [8] | [17] | [18] | [10]

CC1COC(Cn2cncn2)(c2ccc(Oc3ccc(Cl)cc3)cc2Cl)O1 (centres undefined)
inactive: [2] | [5] | [14] | [15] | [16] | [9] | [18] | [10]
active: [1] 27.3 µM | [13] 19.5 µM | [19] 61.1 µM | [20] 0.0502 µM | [11] 1.12 µM

CC(C)(C)c1cc(C(C)(C)C)c(O)c(C(C)(C)C)c1
active: [12] 15.5 µM

CCCCC(CC)COC(=O)c1ccc(C(=O)OCC(CC)CCCC)cc1 (centres undefined)
inactive: [12]

Oc1c(I)cc(I)cc1I
active: [11] 56.4 µM
not listed: [12] | [19] | [20]
inactive: all other assays above

OC(Cc1ccccc1Cl)(Cn1[nH]cnc1=S)C1(Cl)CC1 (centres undefined)
active: [20] 1.26 µM | [11] 0.894 µM
not listed: [1] | [2] | [12] | [13] | [14] | [19]
inactive: all other assays above

CCOC(=O)C(O)(c1ccc(Cl)cc1)c1ccc(Cl)cc1
active: [1] 49.1 µM | [13] 22.1 µM | [20] 453 nM and 317 nM | [11] 10.1 µM and 7.96 µM
inactive and 43.6 µM (active): [6] | [7]
27.6 µM (active) and inactive: [19]
inactive and 38.9 µM (active): [5]
not listed: [9] | [12]
inactive: all other assays above

O=S(=O)(C(Cl)(Cl)Cl)C(Cl)(Cl)Cl
active: [1] 48.6 µM | [2] 20 µM | [3] 54.5 µM | [4] 38.9 µM | [13] 9.77 µM | [5] 27.5 µM | [6] 19.5 µM | [7] 24.5 µM | [15] 24.5 µM | [8] 38.9 µM | [16] 24.5 µM | [9] 54.5 µM | [20] 25.2 µM | [11] 11.2 µM
inactive: [14] | [18] | [19]

O=C(Nc1ccccc1-c1ccc(Cl)cc1)c1cccnc1Cl
active: [5] 41.2 µM | [6] 46.3 µM | [7] 46.3 µM | [15] 46.3 µM | [19] 10.3 µM | [20] 3.56 µM
inactive: [3] | [4] | [14] | [8] | [9] | [18] | [11]

CCCCC(CC)COC(=O)CCCCC(=O)OCC(CC)CCCC (centres undefined)
inactive: [12]

CNC(=O)Oc1cc(C)c(SC)c(C)c1
active: [16] 21.9 µM | [19] 61.1 µM | [20] 56.4 µM
not listed: [2] | [11] | [13]
inactive: all other assays above
